# Values joined by “and” are separate entries in the source; they are usually repeats but may differ in a detail not shown here. Identical values can stand only once. Screen size: about 140,000 compounds; about 80 (0.06%) were called active. The sample holds actives, similar compounds and a random draw of the others, so the mix is not that of the screen. Rule as the data show it: active = displacement above about 50%; inactive = the rest. Some compounds were tested as several samples or in several runs, with calls that do not always agree.
# Molecular target: Heat shock 70 kDa protein 1A (Homo sapiens) (UniProt P0DMV8)
# Sequence (P0DMV8 whole entry, looked up): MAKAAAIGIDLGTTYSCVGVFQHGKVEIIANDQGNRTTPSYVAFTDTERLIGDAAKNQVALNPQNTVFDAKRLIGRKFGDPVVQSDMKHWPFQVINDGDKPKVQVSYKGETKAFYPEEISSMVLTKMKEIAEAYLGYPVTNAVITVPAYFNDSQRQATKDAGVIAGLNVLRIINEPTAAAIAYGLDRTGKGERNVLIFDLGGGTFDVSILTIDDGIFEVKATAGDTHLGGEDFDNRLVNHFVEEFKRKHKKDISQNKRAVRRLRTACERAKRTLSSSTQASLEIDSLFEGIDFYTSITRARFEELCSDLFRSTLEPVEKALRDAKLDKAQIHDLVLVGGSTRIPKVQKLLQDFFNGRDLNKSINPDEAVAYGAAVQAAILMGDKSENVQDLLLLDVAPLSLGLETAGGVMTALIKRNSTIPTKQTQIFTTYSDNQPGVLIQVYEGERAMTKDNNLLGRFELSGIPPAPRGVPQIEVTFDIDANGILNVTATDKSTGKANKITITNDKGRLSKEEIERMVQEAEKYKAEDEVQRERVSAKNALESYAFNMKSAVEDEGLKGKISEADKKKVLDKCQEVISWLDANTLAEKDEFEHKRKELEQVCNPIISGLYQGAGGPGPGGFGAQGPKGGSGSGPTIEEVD
# Assay: Hsp70 inhibitors, probe displacement, primary screen, biochemical, fluorescence polarization (AID 583);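 also: plate controls were vehicle for no effect and reference ligand for full effect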
# Settings: mP, at 20 µM, stronger effect = higher value
row,Compound,displacement
1,CCn1c2ccccc2c2cc(CN3CCN(C(=O)CC(C)C)CC3)ccc21,-0.3% (inactive)
2,Cc1cc(N)ccc1-n1c(C)ccc1C,-2.7% (inactive)
3,O=C(N/N=C/c1cccc([N+](=O)[O-])c1)c1cc(-c2ccc(Cl)cc2)n[nH]1,4.6% (inactive)
4,COc1ccc(OC)c(NC(=S)NC(NC(=O)Cc2ccccc2)C(Cl)(Cl)Cl)c1 (centres undefined),-6.4% (inactive)
5,O=C(COc1ccc([N+](=O)[O-])cc1)Nc1cccc(Cl)c1Cl,2.1% (inactive)
6,CCOC(=O)C(=O)Nc1ccc(NC(C)=O)cc1,56.6% (active)
7,CC(C)OC(=O)c1c(NC(=O)c2cccnc2)sc2c1CCCCC2,80.1% (active)
8,O=C(NCCc1ccccc1)c1cnc2sccn2c1=O,-1.6% (inactive)
9,Cc1ccc(N=C2NC(=O)/C(=C/c3ccc(O)c([N+](=O)[O-])c3)S2)cc1Cl,66.9% (active)
10,O=C(COc1ccc(Cl)cc1Cl)NNC(=O)CN1C(=O)/C(=C/c2ccc(Cl)cc2Cl)SC1=S,0.4% (inactive)
11,CC(C)(C)NC(=O)c1cccc(N2C(=O)c3cccc([N+](=O)[O-])c3C2=O)c1,1.9% (inactive)
12,C=CCN1C(=O)/C(=C\c2ccc(OCc3ccccc3Cl)cc2)SC1=S,56.5% (active)
13,COc1cccc(C(=O)NC2CC3CCCC(C2)N3CC(=O)Nc2ccc(N(C)C)cc2)c1 (centres undefined),2.7% (inactive)
14,CCN1CCN(P2(=O)C=C(c3ccccc3)OC(c3ccccc3)=C2)CC1,1.1% (inactive)
15,Cc1ccc2c(c1)C1C=CCC1C(C(=O)O)N2 (centres undefined),38.6% (inactive)
16,O=C1NC(=S)N(c2ccccc2F)C(=O)/C1=C/c1ccc(OCc2cccc(C(=O)O)c2)cc1,51.5% (active)
17,Cc1c(NC(=O)c2ccccc2[N+](=O)[O-])cccc1-c1nc2cc(Cl)ccc2o1,60.1% (active)
18,Cn1c(O)c(/C=C2/C=CC=N2)c(=O)n(-c2ccccc2)c1=S,53% (active)
19,CCOC(=O)c1c(C)nc(C)nc1NC(=O)c1ccccc1,85.3% (active)
20,CC(C)c1ccc(-c2nc(N)c3c(=O)oc4ccccc4c3n2)cc1,0.4% (inactive)
21,N#Cc1c2c(c(NCCCCO)n3c1nc1ccccc13)CCC2,55% (active)
22,Cc1csc(NC(=O)c2ccc([N+](=O)[O-])cc2Cl)n1,5.8% (inactive)
23,N#C/C(=C\c1ccc(-c2cccc(Cl)c2Cl)o1)C(=O)NCc1ccco1,-2.5% (inactive)
24,CCCN1C(=O)/C(=C2\SC(=S)N(CCC(=O)O)C2=O)c2ccccc21,-0.7% (inactive)

row,Compound,displacement
1,CCN(CC)c1nc(C)cc(COC)c1C#N,2.1% (inactive)
2,O=C(Nc1cccc2nsnc12)c1ccc(Cl)cc1Cl,3.7% (inactive)
3,CC(C)Oc1c(I)cc(I)cc1/C=C(/C#N)c1nc2ccccc2[nH]1,-0.1% (inactive)
4,CC1=C(C(=O)Nc2ccccc2C)C(c2ccc(C)o2)N2C(=O)CSC2=N1 (centres undefined),1.1% (inactive)
5,Cn1c(CN2CCCCC2)nc2cc(NC(=O)c3ccccc3)ccc21,1.9% (inactive)
6,CN(C)c1ccc(/C=N/N=C2/NC(=O)C(Cc3ccc(Cl)cc3)S2)cc1 (centres undefined),-3.1% (inactive)
7,COc1ccc(N2C(=O)NC(=O)/C(=C\c3cccc(OC)c3OC)C2=O)cc1,-4.3% (inactive)
8,Nc1nnn(Cc2ccccc2)n1,-0.8% (inactive)
9,Cc1cccc(-c2cc3nc(C)cc(NCCCN(C)C)n3n2)c1,4.1% (inactive)
10,COc1ccc(CNC(=O)c2c(Cl)cccc2Cl)cc1,5.5% (inactive)
11,Cc1ccc(-c2cc(C(=O)N/N=C/c3cccc([N+](=O)[O-])c3)[nH]n2)cc1,78.2% (active)
12,COc1cccc(C2NC(=O)NC(C)=C2C(=O)OCCc2ccccc2)c1OC (centres undefined),-3% (inactive)
13,COc1ccccc1C=C1C(=O)NC(=S)N(c2ccccc2F)C1=O,4% (inactive)
14,CCOC(=O)C(=O)Nc1ccc(F)cc1,5.5% (inactive)
15,O=C(c1coc(=O)c(Br)c1)N1CCOCC1,7.3% (inactive)
16,O=C(Nc1ccc(N2CCOCC2)cc1)Nc1ccc2nc(-c3ccco3)c(-c3ccco3)nc2c1,1.1% (inactive)
17,O=C1NC(=S)N(c2ccccc2F)C(=O)/C1=C/c1ccc(Sc2ccccc2)o1,0.9% (inactive)
18,CCOc1cc(C2Nc3ccc4ccccc4c3C3=C2CC(C)(C)CC3=O)ccc1O (centres undefined),2.3% (inactive)
19,O=c1c2ccccc2nnn1CSc1nnc(-c2cccc(S(=O)(=O)N3CCCCC3)c2)o1,-0.1% (inactive)
20,CCOC(=O)c1c(C)nc(-c2ccccc2)nc1NC(=O)c1ccccc1,-1.8% (inactive)
21,COc1ccc(OC)c(NC2=NC3(CCCC3)N=C(N)N2)c1,0.2% (inactive) and -1.2% (inactive)
22,COc1cccc(-c2nc3ccccc3c(=O)o2)c1,-0.1% (inactive)
23,CCN(CC)CCCOc1c(Cl)cccc1Cl,0.3% (inactive)
24,O=C(O)c1cccc(N2C(=O)c3ccc(Br)cc3C2=O)c1,-5.6% (inactive)

row,Compound,displacement
1,CCOc1ccc(C(=O)Nc2ccc(NC(=O)c3ccccc3Cl)cc2)cc1Br,-4.2% (inactive)
2,CC(C)c1c(O)nc(SCC(=O)Nc2ccc3c(c2)CCC3)[nH]c1=O,1.5% (inactive)
3,O=C(O)CCN1C(=O)/C(=C2\C(=O)N(Cc3ccccc3Cl)c3ccccc32)SC1=S,53.2% (active)
4,O=C1NC(=O)N(c2ccc(Br)cc2)C(=O)/C1=C\C=C\c1ccco1,-7.2% (inactive)
5,CCOc1cccc(=[O+]CC)c2c(C)oc(C)c12,80.7% (active)
6,O=C(c1ccc(N2CCN(C(=O)c3ccccc3Br)CC2)cc1)c1cccc(F)c1,83.6% (active)
7,COc1cccc2c1NC(C(=O)O)C1CC=CC21 (centres undefined),47.8% (inactive)
8,COc1ccc(N2C(=O)C3C(C2=O)N2CCCN2C3c2ccc(Cl)cc2)cc1 (centres undefined),2.3% (inactive)
9,CCOc1cc(/C=C2/SC(=S)NC2=O)cc(Cl)c1OCc1ccc(Cl)cc1Cl,4.9% (inactive)
10,Cc1cc(C)c(NC(=O)c2c(-c3ccccc3)noc2C)c(C)c1,1.9% (inactive)
11,Cc1cc(C)c(C(=O)CSc2n[nH]c(=O)n2C2CC2)cc1C,0.8% (inactive)
12,COc1ccc(Cn2c(C)nc3c(c2=O)c2nc4ccccc4nc2n3Cc2ccco2)cc1,69.5% (active)
13,O=C1NN(c2ccc(Cl)cc2)C(=O)/C1=C\c1ccc(-c2cccc(C(=O)O)c2)o1,16.5% (inactive)
14,CC(C)c1ccc(NC(=O)C(c2ccc3c(c2)OCO3)N2CCC3(CC2)OCCO3)cc1 (centres undefined),-2.7% (inactive)
15,O=C(O)CCN1C(=O)/C(=C/c2ccc(-c3ccc([N+](=O)[O-])cc3)o2)SC1=S,1.7% (inactive)
16,Cc1c(C#N)c2nc3ccccc3n2c(=O)/c1=C\c1c(O)n(-c2ccc(Br)cc2)[nH]c1=O,24.7% (inactive)
17,O=C(O)C1Nc2c(C(=O)N3CCOCC3)cccc2C2C=CCC12 (centres undefined),17.9% (inactive)
18,CCCCOc1ccc(N2C(=O)C3CC(C)=C(C)CC3C2=O)cc1 (centres undefined),0.2% (inactive)
19,CCOC(=O)C(=O)Nc1ccc(C(N)=O)cc1,-0.8% (inactive)
20,O=C(CCCC(=O)N1CCCCC1)NCc1ccco1,-1.6% (inactive)
21,Cc1ccc(NC(=O)c2ccccc2O)cc1,2.2% (inactive)
22,Cc1cc(=O)[nH]c(SCC(=O)Nc2ccc(S(N)(=O)=O)cc2)n1,4.4% (inactive)
23,O=C(NCc1ccc2c(c1)OCO2)C1COc2ccccc2O1 (centres undefined),3.3% (inactive)
24,COc1ccc(Br)cc1/C=C/C(=O)Nc1cccc(NC(=O)c2ccccc2Cl)c1,-1% (inactive)

row,Compound,displacement
1,Cc1c(Cl)cccc1N=C1NC(=O)/C(=C/c2ccc(O)c([N+](=O)[O-])c2)S1,13.2% (inactive)
2,COc1cc(/C=C2/SC(=S)NC2=O)cc(Cl)c1OCc1ccccc1F,-0.4% (inactive)
3,CCC(c1nnc(SCc2nc3ccccc3s2)n1Cc1ccccc1)N(C)C (centres undefined),-2.1% (inactive)
4,CN(C)c1ccc(/C=C2\NC(=O)c3ccccc3C2=O)cc1,2.7% (inactive)
5,O=C(NC1CC1)C1CCCN(C(=O)Nc2ccc(F)cc2)C1 (centres undefined),-7.5% (inactive)
6,O=C(c1ccc(N2CCN(C(=O)c3ccccc3)CC2)cc1)c1cccc(F)c1,-1.2% (inactive)
7,Brc1ccc(/C=N/c2ncn[nH]2)cc1,3.3% (inactive)
8,O=S(=O)(c1cc(Cl)cc(Cl)c1O)c1cc(Cl)cc(Cl)c1O,8.8% (inactive)
9,CC1(C)OC(=O)C(=Cc2ccc(-c3ccc(Cl)cc3Cl)o2)C(=O)O1,-3.2% (inactive)
10,CC1=C(C)CC2C(=O)N(c3ccc(Br)cc3)C(=O)C2C1 (centres undefined),4.3% (inactive)
11,O=C1NC(=O)/C(=C/c2c(F)cccc2Cl)S1,4.2% (inactive)
12,Nc1ccc2c(c1)C(=O)N(c1ccccc1)C2=O,8.5% (inactive)
13,Cc1c(C#N)c2nc3ccccc3n2c(=O)/c1=C/c1sc2ccccc2c1O,2.1% (inactive)
14,Cc1ccc(C)n1-c1cc(C(=O)O)ccc1O,27% (inactive)
15,Cc1cc(Br)cc2c(N=Nc3cccc4cccnc34)c(O)n(C)c12,3.2% (inactive)
16,O=C1c2ccccc2C(=O)N1c1ccc2c(c1)C(=O)N(c1ccccc1)C2=O,4.1% (inactive)
17,Cc1ccc(C)n1Cc1ccc(C(=O)O)cc1,103% (active) and 21.6% (inactive)
18,CCOC(=O)c1[nH]cnc1C(=O)Nc1ccccn1,-29.4% (inactive) and -2.5% (inactive)
19,COc1ccc(OC)c(NC2=NC3(CCCCC3)N=C(N)N2)c1,-6.7% (inactive) and 3.4% (inactive)
20,COc1ccc2c(c1)C1C=CCC1C(C(=O)O)N2 (centres undefined),31.6% (inactive)
21,Cc1ccc(C)n1-c1sccc1C(=O)O,24.9% (inactive)
22,N#Cc1cc2c(nc1SCc1ccc(Br)cc1)CCCC2,-3.8% (inactive)

# Source: PubChem BioAssay AID583 (Sanford-Burnham Center for Chemical Genomics, 2007)
